From PubChem BioAssay (NCI)
Compounds without any hit were thinned out: in the full panel of roughly 83,000, 20% have a hit.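 In brief: 96-well plates, 48 h treatment, single concentration, percent growth endpoint.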 Active and inactive are the calls of the source. The calls were made as follows: active = growth percent below 10; inactive = the rest.

Key:
Assay in all cases: NCI-60 one-dose screen, 48 h (100 = growth as untreated, 0 = no growth, -100 = all killed)
Conditions in all cases: 10 µM unless noted
SK-MEL-2 melanoma = tested on: SK-MEL-2 melanoma
EKVX NSCLC = tested on: EKVX NSCLC
SN12C renal = tested on: SN12C renal
UO-31 renal = tested on: UO-31 renal
TK-10 renal = tested on: TK-10 renal
ACHN renal = tested on: ACHN renal
CAKI-1 renal = tested on: CAKI-1 renal
A498 renal = tested on: A498 renal
CCRF-CEM leukemia = tested on: CCRF-CEM leukemia
MOLT-4 leukemia = tested on: MOLT-4 leukemia
SR leukemia = tested on: SR leukemia
RPMI-8226 leukemia = tested on: RPMI-8226 leukemia
OVCAR-8 ovarian = tested on: OVCAR-8 ovarian
OVCAR-5 ovarian = tested on: OVCAR-5 ovarian
OVCAR-4 ovarian = tested on: OVCAR-4 ovarian
SK-OV-3 ovarian = tested on: SK-OV-3 ovarian
IGROV1 ovarian = tested on: IGROV1 ovarian
OVCAR-3 ovarian = tested on: OVCAR-3 ovarian
HS 578T breast = tested on: HS 578T breast
NCI/ADR-RES ovarian = tested on: NCI/ADR-RES ovarian

Measured: growth

O=[N+]([O-])/C(=C\c1ccco1)c1ccccc1Cl
inactive: SK-MEL-2 melanoma 60.6% | EKVX NSCLC 83.1% | SN12C renal 78.4% | UO-31 renal 66.6% | TK-10 renal 82.8% | ACHN renal 81.1% | CAKI-1 renal 67% | A498 renal 41.9% | CCRF-CEM leukemia 60.5% | MOLT-4 leukemia 74.1% | SR leukemia 55.3% | RPMI-8226 leukemia 85.9% | OVCAR-8 ovarian 81.6% | OVCAR-5 ovarian 75.4% | OVCAR-4 ovarian 69.3% | SK-OV-3 ovarian 60.1% | IGROV1 ovarian 75.7% | OVCAR-3 ovarian 77.9% | HS 578T breast 84.8% | NCI/ADR-RES ovarian 85.5%

CCN(CC)CCOc1ccc(Nc2ncc3cc(-c4ccc(O)cc4)c(=O)n(C)c3n2)cc1
active: CCRF-CEM leukemia -8.41% | MOLT-4 leukemia 5.99% | SR leukemia -20.5%
inactive: SK-MEL-2 melanoma 97.7% | EKVX NSCLC 74% | SN12C renal 39.9% | UO-31 renal 10.5% | TK-10 renal 81.2% | ACHN renal 26% | CAKI-1 renal 26.4% | A498 renal 69.4% | RPMI-8226 leukemia 70.6% | OVCAR-8 ovarian 55.7% | OVCAR-5 ovarian 57.9% | OVCAR-4 ovarian 110% | SK-OV-3 ovarian 53% | IGROV1 ovarian 23.2% | OVCAR-3 ovarian 71.1% | HS 578T breast 33.5% | NCI/ADR-RES ovarian 84%

COc1cc(/C=C\c2cc(/C=C\c3ccc(O)c(OC)c3)n(C(=O)CNc3ccc(Cl)cc3)n2)ccc1O
active: SK-MEL-2 melanoma 9.05% | MOLT-4 leukemia 8.25% | SR leukemia 3.39%
inactive: EKVX NSCLC 42.2% | SN12C renal 22.5% | UO-31 renal 15.9% | TK-10 renal 47.2% | ACHN renal 23.6% | CAKI-1 renal 29.3% | A498 renal 44.5% | CCRF-CEM leukemia 10% | RPMI-8226 leukemia 17.4% | OVCAR-8 ovarian 28.2% | OVCAR-5 ovarian 86.9% | OVCAR-4 ovarian 56.6% | SK-OV-3 ovarian 21.1% | IGROV1 ovarian 36.7% | OVCAR-3 ovarian 22.9% | HS 578T breast 30% | NCI/ADR-RES ovarian 21%

CC1CN=C(c2cccc(-c3ccc(-c4ccccc4)o3)c2)N1 (stereo not given)
inactive: EKVX NSCLC 37.2% | SN12C renal 32.2% | TK-10 renal 30.1% | A498 renal 25.7% | OVCAR-8 ovarian 33.7% | OVCAR-4 ovarian 43.1% | SK-OV-3 ovarian 18.4% | IGROV1 ovarian 31% | OVCAR-3 ovarian 10.6% | HS 578T breast 17.4% | NCI/ADR-RES ovarian 28.3%
active: SK-MEL-2 melanoma -69.7% | UO-31 renal -0.664% | ACHN renal -21.8% | CAKI-1 renal 5.69% | CCRF-CEM leukemia -13.4% | MOLT-4 leukemia -16.5% | SR leukemia -9.42% | RPMI-8226 leukemia -26.3% | OVCAR-5 ovarian -5.49%

COc1cc(OC)cc(C2C(C#N)=C(N)Oc3c2ccc2ccc(O)cc32)c1 (stereo not given)
inactive: SK-MEL-2 melanoma 21.3% | EKVX NSCLC 32.9% | UO-31 renal 18.7% | TK-10 renal 48.3% | ACHN renal 15.8% | CAKI-1 renal 21.1% | A498 renal 32.1% | SR leukemia 12.6% | OVCAR-8 ovarian 18.1% | OVCAR-5 ovarian 33.1% | OVCAR-4 ovarian 55.6% | SK-OV-3 ovarian 42.3% | IGROV1 ovarian 14.3% | HS 578T breast 53.2%
active: SN12C renal 9.97% | CCRF-CEM leukemia 7.39% | MOLT-4 leukemia 7.26% | RPMI-8226 leukemia 8.83% | OVCAR-3 ovarian -16% | NCI/ADR-RES ovarian -8.97%

Cn1cc(-c2ccc3cc(-c4ccc(CC(=O)Nc5cc(C(C)(C)C)on5)cc4)cnc3c2)cn1
active: UO-31 renal 9.45% | ACHN renal -23% | A498 renal -4.2% | CCRF-CEM leukemia 3.44% | MOLT-4 leukemia 4.87% | SR leukemia 3.71% | OVCAR-4 ovarian -21.9% | SK-OV-3 ovarian 5.31% | IGROV1 ovarian 3.11% | HS 578T breast 9.69%
inactive: SK-MEL-2 melanoma 18.9% | EKVX NSCLC 38.8% | SN12C renal 16.7% | TK-10 renal 43.9% | CAKI-1 renal 12.8% | RPMI-8226 leukemia 19.6% | OVCAR-8 ovarian 20.4% | OVCAR-5 ovarian 56.7% | OVCAR-3 ovarian 48.9% | NCI/ADR-RES ovarian 33.1%

Cc1ccc(C)c(-n2c(-c3ccc(Br)cc3)csc2=NC(=O)c2ccccc2F)c1
inactive: SK-MEL-2 melanoma 101% | EKVX NSCLC 76.1% | SN12C renal 85.8% | UO-31 renal 108% | TK-10 renal 116% | ACHN renal 52.9% | CAKI-1 renal 76.1% | A498 renal 80.7% | CCRF-CEM leukemia 43.4% | MOLT-4 leukemia 30.5% | OVCAR-8 ovarian 65.3% | OVCAR-5 ovarian 112% | OVCAR-4 ovarian 40.6% | SK-OV-3 ovarian 86.9% | IGROV1 ovarian 213% | OVCAR-3 ovarian 75.5% | HS 578T breast 101% | NCI/ADR-RES ovarian 56.7%
active: SR leukemia -11.5% | RPMI-8226 leukemia -11.2%

CCOC(=O)C1=C(C)N=C2SC=C(c3ccccc3)N2[C@H]1c1cn[nH]c1-c1ccc(Cl)cc1
active: UO-31 renal -33% | CAKI-1 renal -15.1% | CCRF-CEM leukemia -19.8% | MOLT-4 leukemia -7.33% | SR leukemia -31.2% | RPMI-8226 leukemia -8.38% | IGROV1 ovarian -24.4%
inactive: SK-MEL-2 melanoma 65.6% | EKVX NSCLC 72.3% | SN12C renal 48.8% | TK-10 renal 63.3% | ACHN renal 41.1% | A498 renal 68.8% | OVCAR-8 ovarian 50.9% | OVCAR-5 ovarian 108% | OVCAR-4 ovarian 55.6% | SK-OV-3 ovarian 62.5% | OVCAR-3 ovarian 22.5% | HS 578T breast 45.6% | NCI/ADR-RES ovarian 69.4%

COc1cc2cc(NCc3ccc(OC(F)F)cc3)nc(C)c2cc1OC
inactive: SK-MEL-2 melanoma 79.8% | EKVX NSCLC 75.6% | SN12C renal 62.6% | UO-31 renal 38.6% | TK-10 renal 54.1% | ACHN renal 69.5% | CAKI-1 renal 51.5% | A498 renal 30.5% | CCRF-CEM leukemia 68.9% | MOLT-4 leukemia 63.3% | SR leukemia 53.1% | RPMI-8226 leukemia 42.5% | OVCAR-8 ovarian 71.3% | OVCAR-5 ovarian 56.1% | OVCAR-4 ovarian 74.2% | SK-OV-3 ovarian 57.6% | IGROV1 ovarian 48.2% | OVCAR-3 ovarian 77% | HS 578T breast 77.6% | NCI/ADR-RES ovarian 56.3%

Cc1ncc(C(=O)Nc2ccc(CN3CCN(C)CC3)c(C(F)(F)F)c2)cc1C#Cc1cnc(N)c2cnccc12
inactive: EKVX NSCLC 21.5% | SN12C renal 11.7% | CCRF-CEM leukemia 10.3% | MOLT-4 leukemia 13% | RPMI-8226 leukemia 39.2% | OVCAR-8 ovarian 15.4% | OVCAR-5 ovarian 12.5% | OVCAR-4 ovarian 40.7% | OVCAR-3 ovarian 31.2% | NCI/ADR-RES ovarian 55.3%
active: SK-MEL-2 melanoma -85.3% | UO-31 renal -30.1% | TK-10 renal -22.6% | ACHN renal -21.6% | CAKI-1 renal -91.5% | A498 renal -90.5% | SR leukemia -17.8% | SK-OV-3 ovarian -30.9% | IGROV1 ovarian -31.3% | HS 578T breast -16.6%

Cn1cc(-c2nn3cc(-c4ccccc4)nc3s2)c2ccccc21
inactive: SK-MEL-2 melanoma 79.6% | EKVX NSCLC 72.5% | SN12C renal 78.7% | UO-31 renal 42.8% | TK-10 renal 95.5% | ACHN renal 74.2% | CAKI-1 renal 55.3% | A498 renal 85.3% | CCRF-CEM leukemia 76.4% | MOLT-4 leukemia 65.3% | SR leukemia 13.2% | RPMI-8226 leukemia 91.2% | OVCAR-8 ovarian 89.4% | OVCAR-5 ovarian 70.5% | OVCAR-4 ovarian 63.6% | SK-OV-3 ovarian 68.7% | IGROV1 ovarian 52.1% | OVCAR-3 ovarian 72.7% | HS 578T breast 62.3% | NCI/ADR-RES ovarian 70.5%

COc1cccc(C(=O)OCC(O)C(=O)NC23CC4CC(CC(C4)C2)C3)c1 (stereo not given)
inactive: SK-MEL-2 melanoma 101% | EKVX NSCLC 97.4% | SN12C renal 95.5% | UO-31 renal 87.1% | TK-10 renal 96.4% | ACHN renal 97.2% | CAKI-1 renal 99.8% | A498 renal 96.9% | CCRF-CEM leukemia 86.3% | MOLT-4 leukemia 95.4% | SR leukemia 88.9% | RPMI-8226 leukemia 101% | OVCAR-8 ovarian 95.3% | OVCAR-5 ovarian 100% | OVCAR-4 ovarian 99.4% | SK-OV-3 ovarian 99.5% | IGROV1 ovarian 104% | OVCAR-3 ovarian 111% | HS 578T breast 98.8% | NCI/ADR-RES ovarian 95.2%

Nc1c(C(=O)Nc2ccncc2)sc2nc3c(cc12)CCCCC3
inactive: SK-MEL-2 melanoma 93.7% | EKVX NSCLC 74.2% | SN12C renal 78.9% | UO-31 renal 66.6% | TK-10 renal 85.9% | ACHN renal 88.6% | CAKI-1 renal 81.6% | A498 renal 74.5% | CCRF-CEM leukemia 54.4% | MOLT-4 leukemia 40.3% | SR leukemia 43.6% | RPMI-8226 leukemia 47.2% | OVCAR-8 ovarian 65.2% | OVCAR-5 ovarian 83.4% | OVCAR-4 ovarian 55.8% | SK-OV-3 ovarian 75.8% | IGROV1 ovarian 98.9% | OVCAR-3 ovarian 88.9% | HS 578T breast 85.1% | NCI/ADR-RES ovarian 75.5%

Cc1cc2nc3c4ccccc4n(CCN(C)C)c3nc2cc1C
active: UO-31 renal -12% | ACHN renal -26.5% | CAKI-1 renal -3.55% | A498 renal -15.2% | MOLT-4 leukemia 4.73% | SR leukemia 4.17% | RPMI-8226 leukemia -19.7% | OVCAR-8 ovarian 6.84% | OVCAR-4 ovarian -1.33% | IGROV1 ovarian 5.07% | HS 578T breast 3.81% | NCI/ADR-RES ovarian 6.55%
inactive: SK-MEL-2 melanoma 11% | EKVX NSCLC 18.1% | SN12C renal 16.9% | TK-10 renal 26.7% | CCRF-CEM leukemia 10.3% | OVCAR-5 ovarian 15.6% | SK-OV-3 ovarian 13.3% | OVCAR-3 ovarian 18%

CCCCNC1=C(OCC)C(=O)c2ccccc2C1=O
inactive: SK-MEL-2 melanoma 104% | EKVX NSCLC 104% | SN12C renal 97.2% | UO-31 renal 91.5% | TK-10 renal 145% | ACHN renal 105% | CAKI-1 renal 110% | A498 renal 37.4% | CCRF-CEM leukemia 100% | MOLT-4 leukemia 108% | SR leukemia 112% | RPMI-8226 leukemia 88.1% | OVCAR-8 ovarian 101% | OVCAR-5 ovarian 150% | OVCAR-4 ovarian 94.3% | SK-OV-3 ovarian 119% | IGROV1 ovarian 115% | OVCAR-3 ovarian 98.3% | HS 578T breast 84.2% | NCI/ADR-RES ovarian 97.3%
